Structures can show the parent of a compound that is named as a salt.
Test system: 4T1
Assay: % inhibition of 4T1 cell number vs DMSO control; higher = stronger growth inhibition
Conditions: 1 µM, 3 days
Summary of the method: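 In 96-well imaging plates whose edge wells went unused, 3000 4T1-H2B-GFP mouse breast cancer cells per well were seeded in 2% FBS medium onto plastic, denuded lung matrix, mCAF1 fibroblast-derived matrix, Matrigel (15 μg/mL) or 0.2% gelatin. Sixteen hours on, kinase inhibitors went in at 1 μM final for 3 days before formalin fixation, DAPI staining and imaging on an INCell Analyzer 2200. Counting of GFP-positive nuclei gave cell numbers, from which percent inhibition relative to control was derived.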

[1] = substrate: lung fibroblast-derived matrix
[2] = substrate: mCAF1 fibroblast-derived matrix

SMILES	% inhibition of 4T1 cell number (substrate: Matrigel) [%]	% inhibition of 4T1 cell number (substrate: gelatin) [%]	% inhibition of 4T1 cell number [1] [%]	% inhibition of 4T1 cell number [2] [%]	% inhibition of 4T1 cell number (substrate: plastic) [%]
COc1cc(SC)ccc1C(=O)N1CCC(Cc2ccccc2)CC1 [p38 MAP Kinase Inhibitor VI, JX401]	-31.1	8.59	-4.09	17	-66.3
N#Cc1c(NC(=O)c2cccc3ccccc23)sc2c1CCCC2 [JNK Inhibitor IX]	92	92.5	2.5	90.8	86.4
N#Cc1c(C2CCNCC2)cc(-c2c(O)cccc2OCC2CC2)nc1N [IKK-2 Inhibitor VIII]	-23.5	-17.9	-4.53	9.43	-39.2
COc1ccc(Cl)cc1NC(=O)Nc1cc(C)nc2ccccc12 [IGF-1R Inhibitor II]	-4.34	-99	-3.14	-1.23	-44.3
O=C(Nc1ccc(Cl)cc1)c1ccccc1NCc1ccncc1 [VEGF Receptor Tyrosine Kinase Inhibitor II]	28.8	-12.3	79.7	0.43	17.2
O=C1NCCc2[nH]c(-c3ccnc(-c4cnc5ccccc5c4)c3)cc21 [MK-2 Inhibitor III]	-42.1	-5.86	-4.6	4.98	-48.3
COc1cc2ncnc(N3CCN(C(=O)Nc4ccc(Oc5ccccc5)cc4)CC3)c2cc1OC [PDGF Receptor Tyrosine Kinase Inhibitor III]	-4.76	-15.1	-1.37	49.3	-34.7
O=c1c(O)c(-c2ccc(O)c(O)c2)oc2cc(O)c(O)c(O)c12 [Quercetagetin]	28.5	52.6	-6.29	36.1	48.4
CC[C@@H](CO)Nc1nc(NCc2ccc(-c3ccccn3)cc2)c2ncn(C(C)C)c2n1 [CR8, (S)-Isomer]	99.4	98.9	60.2	95.8	96.5
O=c1cc(N2CCOCC2)oc2c(-c3ccccc3)cccc12	-14.7	-77.3	28.2	17.4	-56.8
CCCCCCCCCCCCCCCCn1cc[n+](Cc2ccccc2)c1C [eEF-2 Kinase Inhibitor, NH125]	81.5	78.5	52.8	83.2	93.2
Cn1c2ccccc2c2c3c(c4c5ccccc5n(CCC#N)c4c21)CNC3=O	50.9	67.2	-8.31	34.5	72.7
CCCCCCOC(=O)[C@]1(O)C[C@@H]2O[C@@]1(C)n1c3ccccc3c3c4c(c5c6ccccc6n2c5c31)C(=O)NC4	-41.8	-0.139	-8.63	13.5	-74.7
CC[C@H](CO)Nc1nc(NCc2ccccc2O)c2ncn(C(C)C)c2n1 [Olomoucine II]	13.3	23.4	19.8	13.3	23.7
CCCCc1c(-c2ccc(O)cc2)[nH]c2nccnc12 [Aloisine A]	53.4	38	1.62	-3.45	48.1
COc1cc2c(cc1OC)-c1[nH]nc(Nc3cccc(F)c3)c1C2 [PDGF Receptor Tyrosine Kinase Inhibitor IV]	94.6	84.5	-13.5	89.7	74.7
NC(N)=NCCNS(=O)(=O)c1cccc2cnccc12 [HA 1004, Dihydrochloride]	-14.8	-0.694	-2.73	-8.89	-48.5
CC(=O)c1ccc(N2CCOCC2)cc1O [DNA-PK Inhibitor III]	0.894	-13.7	-5.23	-5.96	-24.1
CC(C)(C)c1nc2c3cc[nH]c(=O)c3c3cc(F)ccc3c2[nH]1 [JAK Inhibitor I]	-23.5	-101	-5.54	20.7	-71.6
O=C(c1ccc(Nc2nccc(-c3cc4ccccc4s3)n2)cc1)N1CCC(N2CCCC2)CC1 [IKK Inhibitor VII]	81.6	55.4	-10	52.9	-20.6
Nc1n[nH]c(N)c1N=Nc1ccc(O)cc1 [Cdk9 Inhibitor II]	11	10.5	-8.89	-4.98	12
Cc1cc(Nc2nc(-c3ccccc3)nc3ccccc23)n[nH]1 [GSK-3 Inhibitor XIII]	-21.7	-25.8	-19	62.3	-14.5
NC(=O)Nc1sc(-c2ccccc2)cc1C(N)=O [IKK-2 Inhibitor VI]	-32	-1.17	-16	28.5	-60
NS(=O)(=O)c1ccc(N=Nc2c(O)[nH]c3ccc(Br)cc23)cc1 [Cdk2 Inhibitor II]	14.7	31.6	-5.54	18.1	-9.24
CC[n+]1c(/C=C/N(C)c2ccccc2)n(-c2ccccc2)c2ccc(-c3nc4ccccc4s3)cc21 [Akt Inhibitor IV]	53.2	56.7	-4.76	92.1	78.2
Cc1ccc(S(=O)(=O)/C=C/C#N)cc1	18.5	38.2	-8.23	-0.662	5.77
Nc1nc(Nc2ccc(S(N)(=O)=O)cc2)nn1C(=S)Nc1c(F)cccc1F [Cdk1/2 Inhibitor III]	90.1	90	1.23	97.8	95.5

SMILES	% inhibition of 4T1 cell number (substrate: Matrigel) [%]	% inhibition of 4T1 cell number (substrate: gelatin) [%]	% inhibition of 4T1 cell number [1] [%]	% inhibition of 4T1 cell number [2] [%]	% inhibition of 4T1 cell number (substrate: plastic) [%]
CCC(=O)Nc1ccc2ncnc(Nc3cccc(Br)c3)c2c1	-8.72	-108	-2.26	-19.4	-59.2
O=C1NC(=O)C(c2c[nH]c3ccccc23)=C1c1c[nH]c2ccccc12 [Bisindolylmaleimide IV]	24.5	-65.7	47.8	17.1	-20.6
CC(C)(C)c1ccc(S(=O)(=O)Nc2ccc(-n3ccnc3)cc2)cc1 [Stem-Cell Factor/c-Kit Inhibitor, ISCK03]	40.2	60.6	90.5	7.06	39.4
N#CC(c1ccnc(NCCc2cccnc2)n1)c1nc2ccccc2s1 (stereo not given) [JNK Inhibitor V]	-8.79	6.99	-8.74	52.2	8.02
OCC(O)CCO/N=C1\C(c2c(O)[nH]c3ccccc23)=Nc2ccccc21 (stereo not given) [Indirubin Derivative E804]	-31.7	0.993	-5.02	85.4	67.7
CN[C@@H]1C[C@H]2O[C@@](C)([C@@H]1OC)n1c3ccccc3c3c4c(c5c6ccccc6n2c5c31)C(=O)N[C@H]4O	99.4	99.2	14.1	88.8	95.5
Cc1ncc2ccccc2c1C#N [4-Cyano-3-methylisoquinoline]	48.6	52.6	-13.2	-46.1	56.8
COc1nccc(-c2c(-c3ccc(F)cc3)ncn2C2CCC(O)CC2)n1 (stereo not given)	46.2	34.2	-8.71	-18.3	19.8
O=C1c2ccccc2-c2n[nH]c3cccc1c23 [JNK Inhibitor II]	-51.1	-11.8	-2.64	27.7	-62.6
O=C1NC(=O)C(c2cn(CCCO)c3ncccc23)=C1c1cnccn1 [GSK-3b Inhibitor XI]	26.7	30.4	0.393	15.6	44.6
N#CC(C#N)=C(N)/C(C#N)=C/c1ccc(O)cc1	-1.44	52.7	-11.6	11.4	21.1
Cc1ccc(NC2=CC(=O)c3sc(C)nc3C2=O)cc1 [Cdk4 Inhibitor III]	-14.1	30.5	99.5	12.4	-21.1
O=C(c1ccccc1)c1ccc(N2CCOCC2)cc1O [DNA-PK Inhibitor V]	58	77.4	-6.09	54.5	92.7
O=C1Cc2c([nH]c3ccc([N+](=O)[O-])cc23)-c2ccccc2N1 [Alsterpaullone]	61.5	45.2	-3.92	-0.808	56.1
CC[C@H](CO)Nc1nc(NCc2ccccc2)c2ncn(C(C)C)c2n1 [Roscovitine]	-1.22	53.1	-2.74	3.56	-18.8
C[S+]([O-])c1ccc(-c2nc(-c3ccc(F)cc3)c(-c3ccncc3)[nH]2)cc1 (stereo not given)	28.8	44.4	99.2	14.9	23.3
O=C(Nc1cc(C(F)(F)F)cc(C(F)(F)F)c1)c1cc(Cl)ccc1O [IKK-2 Inhibitor V]	91.1	90.6	80.7	82.9	94.5
O=C(O)c1ccc2c3c1cccc3c(=O)n1c3ccccc3nc21	30.6	44.3	-11.4	31.2	32.2
c1cc(-c2cnn3cc(-c4ccc(OCCN5CCCCC5)cc4)cnc23)ccn1 [AMPK Inhibitor, Compound C]	49.6	27.5	12.9	7.87	52.8
O=c1[nH][nH]c2nnc(-c3c(-c4ccccc4)nn4ccccc34)cc12 [ERK Inhibitor II, Negative control]	-40.3	-11.4	-10	3.24	-83.1
COc1ccc2c(c1)c(C1=C(c3c[nH]c4ccccc34)C(=O)NC1=O)cn2CCCN(C)C	-19.1	-76.7	-27.2	11.8	-63.4
c1ccc(-c2n[nH]c3c2oc2ccccc23)cc1	-3.87	-77.4	-1.95	-3.97	-64.2
C[C@@H](N)C1CCC(C(=O)Nc2ccncc2)CC1 (stereo not given in full)	-13.2	-4.77	-5.27	9.93	-47.5
O=C(c1cc2cc(O)ccc2[nH]1)c1cc2cc(O)ccc2[nH]1 [Flt-3 Inhibitor II]	13.9	26.6	23.8	22.7	-36.1
CCCCc1c(-c2ccc(OC)cc2)[nH]c2nccnc12 [Aloisine, RP106]	39.6	41.7	-14.4	-9.32	46.9
Cc1nc2cc3nc(-c4cccs4)cnc3cc2n1C	47.1	-31.4	-7.74	-22.1	37.6
O=C1NC(=O)/C(=C/c2ccc3c(c2)OC(F)(F)O3)S1 [PI 3-Kg Inhibitor II]	27.2	11.1	39.7	5.87	37.8

— the supplement of paper PMC8269313
